# Assay results taken from the supplement of paper PMC10933113.
# Tested on: KeratinoSens (HaCaT ARE-luciferase) cells;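 active = curve rank above 3; inactive = curve rank 0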
# Experiment: Nrf2/ARE luciferase activation call in qHTS KeratinoSens assay (1 = active, 0 = inactive)
row,Compound,Nrf2/ARE luciferase activation call
1,CCCC[N+]1(C)CCCCC1.O=S(=O)([N-]S(=O)(=O)C(F)(F)F)C(F)(F)F,not active ARE inducer (skin sensitizer alert) (inactive)
2,CCC(COC(=O)c1cc(OC)c(OC)c(OC)c1)(c1ccccc1)N(C)C.O=C(O)/C=C\C(=O)O (configuration not stated),not active ARE inducer (skin sensitizer alert) (inactive)
3,CCCCCCCCCCCC(=O)O.OCCN(CCO)CCO,not active ARE inducer (skin sensitizer alert) (inactive)
4,O=C(O)/C=C/C(=O)O.O=C(O)/C=C/C(=O)O.c1ccc(CN2CCNCC2)cc1,not active ARE inducer (skin sensitizer alert) (inactive)
5,CCCCCCCCCCCCCC[P+](CCCCCC)(CCCCCC)CCCCCC.O=S(=O)([N-]S(=O)(=O)C(F)(F)F)C(F)(F)F,not active ARE inducer (skin sensitizer alert) (inactive)
6,CCCCn1cc[n+](C)c1C.O=S(=O)([N-]S(=O)(=O)C(F)(F)F)C(F)(F)F,not active ARE inducer (skin sensitizer alert) (inactive)
7,C[C@H](CN1CCOCC1)C(C(=O)N1CCCC1)(c1ccccc1)c1ccccc1.O=C(O)[C@H](O)[C@@H](O)C(=O)O,not active ARE inducer (skin sensitizer alert) (inactive)
8,CC(=O)[O][Cr]([OH])[O]C(C)=O.CC(=O)[O][Cr]([OH])[O]C(C)=O.CC(=O)[O][Cr]([O]C(C)=O)[O]C(C)=O,not active ARE inducer (skin sensitizer alert) (inactive)
9,CCN(C)C(=O)Oc1cccc([C@H](C)N(C)C)c1.O=C(O)[C@@H](O)[C@H](O)C(=O)O,not active ARE inducer (skin sensitizer alert) (inactive)
10,CCC[N+]1(C)CCCCC1.O=S(=O)([N-]S(=O)(=O)C(F)(F)F)C(F)(F)F,not active ARE inducer (skin sensitizer alert) (inactive)
11,CCCCCCn1cc[n+](C)c1.O=S(=O)([O-])C(F)(F)F,not active ARE inducer (skin sensitizer alert) (inactive)
12,CC[S+](CC)CC.O=S(=O)([N-]S(=O)(=O)C(F)(F)F)C(F)(F)F,not active ARE inducer (skin sensitizer alert) (inactive)
13,CCCCCCCCCCCCCCCCCC(=O)[O-].OCC[NH+](CCO)CCO,active ARE inducer (skin sensitizer alert)
14,CCn1cc[n+](C)c1.O=S(=O)([N-]S(=O)(=O)C(F)(F)F)C(F)(F)F,not active ARE inducer (skin sensitizer alert) (inactive)
15,CCCn1cc[n+](C)c1.O=S(=O)([N-]S(=O)(=O)C(F)(F)F)C(F)(F)F,not active ARE inducer (skin sensitizer alert) (inactive)
16,CCCCn1cc[n+](C)c1.O=S(=O)([N-]S(=O)(=O)C(F)(F)F)C(F)(F)F,not active ARE inducer (skin sensitizer alert) (inactive)
17,C[C@H]1[C@@H]2Cc3ccc(O)cc3[C@@]1(C)CCN2C.C[C@H]1[C@@H]2Cc3ccc(O)cc3[C@@]1(C)CCN2C.O=C(O)/C=C/C(=O)O,not active ARE inducer (skin sensitizer alert) (inactive)
18,CCCC[P+](CC)(CCCC)CCCC.CCOP(=O)([O-])OCC,not active ARE inducer (skin sensitizer alert) (inactive)
19,CC(C)=CCN1CC[C@@]2(C)c3cc(O)ccc3C[C@@H]1[C@@H]2C.O=C(O)CCC(=O)O,not active ARE inducer (skin sensitizer alert) (inactive)
20,C[N+](C)(C)CCO.O=S(=O)([N-]S(=O)(=O)C(F)(F)F)C(F)(F)F,not active ARE inducer (skin sensitizer alert) (inactive)
21,CCCC[N+](C)(C)C.O=S(=O)([N-]S(=O)(=O)C(F)(F)F)C(F)(F)F,not active ARE inducer (skin sensitizer alert) (inactive)
22,CC[S+](C)CC.O=S(=O)([N-]S(=O)(=O)C(F)(F)F)C(F)(F)F,not active ARE inducer (skin sensitizer alert) (inactive)
